HTR5A ag: HTR5A agonists in luminescence cell assay, primary screen, counter-screen for OPRM1-OPRD1 heterodimer agonist project, full-deck HTS. 5-hydroxytryptamine receptor 5A (Homo sapiens), P47898. cell-based. activation, % at 9.3 µM. 340,000 tested, 0.61% active. AID 504692, 2011; in the data active = activation mostly above about 9.5%, no sharp cut-off; inactive = mostly below about 7.6%
Target sequence (P47898 whole entry, looked up): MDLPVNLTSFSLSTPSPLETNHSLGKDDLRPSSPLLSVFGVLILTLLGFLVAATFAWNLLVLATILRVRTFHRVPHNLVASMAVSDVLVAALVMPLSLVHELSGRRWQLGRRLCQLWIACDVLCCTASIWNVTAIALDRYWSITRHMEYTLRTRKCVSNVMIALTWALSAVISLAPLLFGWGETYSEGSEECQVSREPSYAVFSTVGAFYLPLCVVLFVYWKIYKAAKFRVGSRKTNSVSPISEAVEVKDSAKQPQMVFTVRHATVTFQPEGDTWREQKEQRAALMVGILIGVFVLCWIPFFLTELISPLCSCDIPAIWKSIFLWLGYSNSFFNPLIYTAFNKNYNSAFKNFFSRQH
beta cell repl: inducers of MIN6 beta-cell proliferation, primary screen, ATP luminescence, uHTS; MIN6 cells proliferation, ATPlite luminescence, 48 h; cells starved in 0.2% serum; 100% = growth in 10% serum; proliferation, % at 10 µM; 330,000 tested, 0.29% active; AID 2380, 2010;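 active = compounds whose signal lies at least 3.5 SD above the mean of all wells on their plate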
OPRM1-OPRD1 inv: inverse agonists of MOR-DOR heterodimerization, primary screen, cell-based, luminescence; AID 504357, 2011; inhibition, % at 9.3 µM; 340,000 tested, 0.21% active; cell-based MOR-DOR heterodimer luminescence, inverse agonism; in the data active = inhibition above about 22%, passing the limit was not always enough
V-ATPase pHluor: regulators of yeast V-ATPase proton pumping, primary screen, pHLuorin cytosolic pH fluorescence; S. cerevisiae; response, % at 10 µM; 350,000 tested, 0.37% active; in the data active = response mostly above about 7.3%, no sharp cut-off; inactive = mostly below about 5.4%; also: actives read high
HTR5A inv ag: HTR5A inverse agonists in luminescence cell assay, primary screen, counter-screen for OPRM1-OPRD1 heterodimer inverse agonist project, full-deck HTS. 5-hydroxytryptamine receptor 5A (Homo sapiens), P47898. HTR5A cell line, inverse agonism. inhibition, % at 9.3 µM. 340,000 tested, 0.083% active. AID 504634, 2011; in the data active = inhibition mostly above about 23%, no sharp cut-off; inactive = mostly below about 18%
MOR-DOR ag: agonists of OPRM1-OPRD1 heterodimerization, primary screen, cell-based, luminescence; cells; 340,000 tested, 0.3% active; activation, % at 9.3 µM; AID 504326, 2011; Mu-type opioid receptor (Homo sapiens) + Delta-type opioid receptor (Homo sapiens), …
MOR-DOR ag conf: agonists of MOR-DOR heterodimerization, confirmation, cell-based, luminescence | AID 504904, 2011 | activation, % at 9.3 µM | cells, luminescence complementation | shares compounds with MOR-DOR ag | 830 tested, 45% active
HTR5A ag ctr2: HTR5A agonists in cells, counter-screen for OPRM1-OPRD1 heterodimer agonist project, cell-based, luminescence; shares compounds with MOR-DOR ag; activation, % at 9.3 µM; AID 504905, 2011; HTR5A agonist counterscreen; 830 tested, 8% active; in the data active = activation above about 17%
Hits are given with their value; i = inactive; nt = no result shown; ! = not active in a repeat. Shown are actives, neighbours in structure and some others; about 1.7% of the full set was active somewhere. Rule as the data show it, unless noted: active = activation above about 18%; inactive = the rest.

SMILES | HTR5A ag | beta cell repl | OPRM1-OPRD1 inv | V-ATPase pHluor | HTR5A inv ag | MOR-DOR ag | MOR-DOR ag conf | HTR5A ag ctr2
Cc1cnc2c(c1)C(=O)c1ccccc1-2 | i | i | i | i | i | i | nt | nt
CC(C)CN(CC(C)C)S(=O)(=O)c1cc([N+](=O)[O-])ccc1N1CCCCCC1 | i | i | i | i | i | i | nt | nt
Cc1c2ccccc2c(C)c2c1ccc1ccccc12 | i | i | i | i | i | 19 | i | i
O=C(CS(=O)(=O)c1cn(CC(=O)N2CCCC2)c2ccccc12)Nc1ccccc1F | i | i | i | i | i | i | nt | nt
CN(C)CCNC(=O)COc1cccc2c1OC(C)(C)C2 | i | i | i | i | i | i | nt | nt
CCN1CCN(CC(O)COc2ccc(C)c(C)c2)CC1 (stereo not drawn) | i | i | i | i | i | 25! | i | i
COc1ccc2cc3cc(C(=O)Nc4cc(OC)c(OC)c(OC)c4)oc3nc2c1 | i | i | i | i | i | 19.5 | 20.6 | i
Cc1ncc([N+](=O)[O-])n1CC(=O)N/N=C/c1ccc(F)cc1 | i | i | i | i | i | i | nt | nt
CCOC(=O)C1(Cc2cccc(F)c2)CCN(Cc2cnn(CC)c2)CC1 | i | i | i | i | i | 68 | i | i
Cc1ccc(-n2nc3c(=O)n(CCCC(=O)NCc4ccccc4Cl)nc(C)c3c2C)cc1 | i | i | i | i | i | i | nt | nt
COc1ccc(-c2cn(Cc3ccc4c(c3)C(=O)c3ccccc3C4=O)nn2)cc1 | i | i | i | i | i | i | nt | nt
O=C(Cn1ncc2c([nH]c3ccccc32)c1=O)N1CCc2ccccc2C1 | i | i | i | i | i | 32 | 26 | i
Cc1ccc(-n2cc(CNC(C)c3cnn(C)c3C)c(-c3ccc(F)cc3)n2)cc1 (stereo not drawn) | i | i | i | i | i | 221.9 | 33.9 | i
Cc1ccc(S(=O)(=O)NC(CC(C)C)C(=O)N2CCCC2)cc1 (stereo not drawn) | i | i | i | i | i | i | nt | nt
COc1ccccc1NS(=O)(=O)c1cccc(C(=O)NC2CCN(Cc3ccccc3)CC2)c1 | i | i | i | i | i | 20 | i | i
COc1ccc(Cl)cc1C(=O)Nn1cnnc1 | i | i | i | i | i | i | nt | nt
CCc1ccc(OCc2n[nH]c(=S)n2C(C)CCCC(C)C)cc1 (stereo not drawn) | i | i | i | i | i | 20 | i | 18
O=C(Nc1ccc(Cl)cc1C(=O)NCCN1CCOCC1)c1ccc(Cl)cc1Cl | i | i | i | i | i | i | nt | nt
COCCCOc1cc(NCc2ccccc2)c2ncn(C(C)C)c2c1 | i | i | i | i | i | i | nt | nt
COc1ccccc1CCC(=O)OCC(=O)Nc1c(C)nn(-c2ccccc2)c1C | i | i | i | i | i | i | nt | nt
CCCC(C)C(=O)Nc1ncc(S(=O)(=O)c2ccc([N+](=O)[O-])cc2)s1 (stereo not drawn) | i | i | i | i | i | 20.9 | i | i
O=C(NC1CCCCC1)C(=S)N1CCOCC1 | i | i | i | i | i | i | nt | nt
S=c1nc(NCCc2ccccc2Cl)c2ccccc2[nH]1 | i | i | i | i | i | 23 | i | i
Oc1cccc(C(=S)N2CCN(Cc3ccccc3)CC2)c1 | i | i | i | i | i | 32 | i | i
Cc1ccc(-n2cc(CNC(C)c3cnn(C)c3)c(-c3ccc(F)cc3)n2)cc1 (stereo not drawn) | i | i | i | nt | i | 366.0 | 439.8 | i
SMILES | HTR5A ag | beta cell repl | OPRM1-OPRD1 inv | V-ATPase pHluor | HTR5A inv ag | MOR-DOR ag | MOR-DOR ag conf | HTR5A ag ctr2
CCCc1cc(=O)[nH]c(SCC(=O)N(CCC#N)c2ccc3c(c2)OCCO3)n1 | i | i | i | i | i | i | nt | nt
Cc1ccc(-n2cc(CNCCCn3cccn3)c(-c3cccc(C)c3)n2)cc1 | i | i | i | i | i | i | nt | nt
COc1ccc(CCn2c(=S)[nH]c3cc(C(=O)NCc4ccco4)ccc3c2=O)cc1OC | i | i | i | i | i | 28 | 24 | i
COc1ccc2cc3cc(C(=O)NC(C)C)oc3nc2c1 | i | i | i | i | i | i | nt | nt
Cc1ccc(C)c(-n2cc(CNCCCn3cccn3)c(-c3ccccc3)n2)c1 | i | i | i | i | i | 242.7 | 218.2 | i
CN(C)C(CNC(=S)Nc1cccc(Cl)c1)c1ccccc1 (stereo not drawn) | i | i | i | i | i | 357 | 421 | i
CCn1c(=O)c(C(=O)NCc2cccnc2)c(O)c2ccccc21 | i | i | i | i | i | 19 | 29 | i
CCC(C)[C@H](NC(=O)[C@@H]1CSC2c3ccccc3C(=O)N21)C(=O)NCc1ccncc1 (stereo partly drawn) | i | i | i | i | i | i | nt | nt
CCOC(=O)C1(Cc2ccc(Cl)cc2)CCN(Cc2cn(CC)nc2C)CC1 | i | i | i | i | i | 21 | i | i
Cc1ccc2nc(-c3ccc(SCC(=O)Nc4nnc(C)s4)nc3)[nH]c2c1 | i | i | i | i | i | 24 | i | i
COc1ccc(C(=O)CSc2n[nH]c(C)n2)cc1[N+](=O)[O-] | nt | i | nt | i | nt | nt | nt | nt
CC(C)=C1C2CCC1C1C(=O)N(c3nccs3)C(=O)C21 (stereo not drawn) | i | i | i | i | i | i | nt | nt
COc1cc(C)nc(NS(=O)(=O)c2ccc(C)cc2)n1 | i | i | i | i | i | i | nt | nt
COC(=O)CCCNC(=O)c1ccc(OC2CCN(CCc3ccccc3)CC2)cc1 | i | i | i | i | i | 37.9 | 34.6 | i
COc1ccc2cc(S(=O)(=O)N3CCCC3)ccc2c1 | i | i | i | i | i | i | nt | nt
COc1cccc(C(C(=O)NC(C)(C)C)N(Cc2ccc(F)cc2)C(=O)CCC(=O)Nc2cc(C)on2)c1OC (stereo not drawn) | i | i | i | i | i | i | nt | nt
Cc1ccccc1OC(C)C(=O)Nc1ccc(S(=O)(=O)N2CCCC2)cc1 (stereo not drawn) | i | i | i | i | i | i | nt | nt
CC(NCc1cc(Br)ccc1OCC(=O)NCc1ccccc1)c1ccccc1 (stereo not drawn) | i | i | i | i | i | 33.0 | 18.6 | i
COc1ccc(N2CCN(S(=O)(=O)c3c(C(=O)N4CCOCC4)c(C)n(C)c3C)CC2)cc1 | i | i | i | i | i | i | nt | nt
O=C(CSc1nnc(-c2ccccc2F)o1)N1CCCC1 | i | i | i | i | i | i | nt | nt
COc1cccc(N=c2oc3ccc(OC)cc3cc2-c2nc3ccccc3[nH]2)c1 | i | i | i | i | i | 19 | 26 | i

Screening data (PubChem BioAssay)
